Assay results published in the supplement of paper PMC6555819.

Experiments:
Assay in all cases: PBM binding z-score (relative to random genomic background probes); higher = stronger binding; sequences stand for … in GC…GCGATTGACAGCGTAGAATGAAGG
[1] = tested on: FXR:RXRa (NR concentration 270 nM, RXRa partner concentration 90 nM)
In short: (§1)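 Custom Agilent 4×180K protein-binding microarrays carried double-stranded probes. Their 34-nt variable regions held direct-repeat seeds, single-nucleotide variants, half-site ablations and random human genomic background sequences. Arrays were incubated 1 h with ligand-free nuclear receptor dimers in PBS pH 7.4, 2% milk, 0.02% Triton X-100, 1 mM DTT, 0.2 mg/mL BSA and 0.4 mg/ml salmon testes DNA. Antibodies against each partner (one per run) detected binding, and scanned fluorescence was regression-normalized. Binding z-scores use random background probes as reference.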

[2] = tested on: LXRa:RXRa (NR concentration 270 nM, RXRa partner concentration 90 nM)
In short: as §1

[3] = tested on: LXRa homodimer (NR concentration 270 nM)
In short: as §1

[4] = tested on: LXRb:RXRa (NR concentration 270 nM, RXRa partner concentration 90 nM)
In short: as §1

[5] = tested on: LXRb homodimer (NR concentration 270 nM)
In short: as §1

[6] = tested on: PPARa:RXRa (NR concentration 270 nM, RXRa partner concentration 90 nM)
In short: as §1

[7] = tested on: PPARg:RXRa (NR concentration 180 nM, RXRa partner concentration 90 nM)
In short: as §1

[8] = tested on: PPARg:RXRa 270nM:90nM, anti-RXR (NR concentration 270 nM, RXRa partner concentration 90 nM)
In short: as §1

[9] = tested on: PPARg:RXRa 30nM:10nM, anti-RXR (NR concentration 30 nM, RXRa partner concentration 10 nM)
In short: as §1

[10] = tested on: PPARg:RXRa 90nM:30nM, anti-RXR (NR concentration 90 nM, RXRa partner concentration 30 nM)
In short: as §1

[11] = tested on: PPARg:RXRa DBDmut IVT, anti-RXR (DBD mutation: RXRa K156A/R161A, NR concentration 270 nM, RXRa partner concentration 90 nM)
In short: as §1

[12] = tested on: PPARg:RXRa IVT, anti-PPARg (NR concentration 270 nM, RXRa partner concentration 90 nM)
In short: as §1

[13] = tested on: PPARg DBDmut:RXRa IVT, anti-PPARg (DBD mutation: PPARg1 K132A/R137A, NR concentration 270 nM, RXRa partner concentration 90 nM)
In short: as §1

[14] = tested on: PPARg DBDmut IVT, anti-PPARg (DBD mutation: PPARg1 K132A/R137A, NR concentration 270 nM)
In short: as §1

[15] = tested on: PPARg homodimer (NR concentration 180 nM)
In short: as §1

[16] = tested on: PXR:RXRa (NR concentration 270 nM, RXRa partner concentration 90 nM)
In short: as §1

[17] = tested on: PXR homodimer (NR concentration 270 nM)
In short: as §1

[18] = tested on: RARa:RXR (NR concentration 270 nM, RXRa partner concentration 90 nM)
In short: as §1

[19] = tested on: RARa homodimer (NR concentration 270 nM)
In short: as §1

[20] = tested on: RARb:RXRa (NR concentration 270 nM, RXRa partner concentration 90 nM)
In short: as §1

| Sequence | PBM binding z-score [1] | PBM binding z-score [2] | PBM binding z-score [3] | PBM binding z-score [4] | PBM binding z-score [5] | PBM binding z-score [6] | PBM binding z-score [7] | PBM binding z-score [8] | PBM binding z-score [9] | PBM binding z-score [10] | PBM binding z-score [11] | PBM binding z-score [12] | PBM binding z-score [13] | PBM binding z-score [14] | PBM binding z-score [15] | PBM binding z-score [16] | PBM binding z-score [17] | PBM binding z-score [18] | PBM binding z-score [19] | PBM binding z-score [20] |
| --- | --- | --- | --- | --- | --- | --- | --- | --- | --- | --- | --- | --- | --- | --- | --- | --- | --- | --- | --- | --- |
| ATACCAAGGTGTTCGTGAGGTCGTTGATACTAAC | 1.76 | 2.11 | 1.19 | 1.3 | 0.178 | 1.24 | 0.117 | 0.343 | -0.0462 | 0.253 | -0.0075 | 0.497 | 0.822 | 0.323 | 0.594 | 2.41 | 1.6 | 2.11 | 0.456 | 0.861 |
| GCTAGCAGGCCATTTGGGTCACTCGATGACGGGC | -0.0398 | -0.0743 | -0.738 | -0.0448 | -0.791 | 1.25 | 0.641 | 0.713 | -0.472 | 0.633 | 2.18 | 2.18 | -0.31 | -1.28 | -0.101 | 0.388 | -0.29 | 0.794 | -0.742 | 1.39 |
| TAGCCTAGGTCATTCAGGGGCCAGTAGAGAAAGC | 4.49 | 3.73 | 0.592 | 3.1 | 1.16 | 3.64 | 1.7 | 2.31 | 0.562 | 1.53 | 1.64 | 2.66 | -0.415 | -0.024 | 1.83 | 2.21 | -0.162 | 3.33 | 0.0247 | 3.88 |
| GGAACGAGGGCAAGTTGATGGCAGAGTTTGATGG | 0.782 | 0.592 | -0.0865 | -0.0137 | -0.434 | 1.55 | 0.994 | 0.903 | -0.146 | 0.602 | 3.55 | 2.56 | -0.155 | -0.96 | 0.499 | 0.948 | 0.748 | 0.523 | -0.279 | 2.47 |
| GCATATAAGTAATACAAGGTGAAAGTCCGATTGT | 0.578 | 0.301 | 0.499 | 0.331 | -0.122 | 0.85 | 0.911 | 0.715 | 0.283 | 0.301 | 0.462 | 0.546 | 0.743 | 0.728 | 0.405 | 0.436 | 0.309 | 1.13 | 0.698 | 0.452 |
| TCTATTCGTTGATTAGGGCAACCGAAACAGCGGA | 0.77 | 0.642 | -0.323 | 0.409 | 0.94 | 0.827 | 0.127 | 1.93 | 3.6 | 2.72 | 1.61 | 1.69 | 1.2 | 0.685 | 0.326 | 0.454 | 0.0175 | 0.417 | -0.0226 | 0.637 |
| CCAAGTTGGTCAGGAGGTCACACACCGGATATGA | 3.68 | 3.62 | 1.69 | 3.38 | 0.316 | 4.43 | 3.8 | 4.03 | 1.85 | 2.97 | 2.06 | 3.44 | 0.859 | 0.385 | 2.39 | 4.24 | 0.876 | 4.41 | 0.729 | 3.8 |
| CCTATTGGGCCATCAGGTCATTGATATCAACGTT | 1.84 | 1.28 | 1.09 | 1.42 | -0.199 | 2.25 | 1.29 | 2.49 | 0.897 | 1.88 | 3.63 | 3.39 | 0.758 | 0.0799 | 1.42 | 1.84 | 0.775 | 2 | 0.136 | 2.25 |
| CAAACTAGGTCCCGAAAGGTCAAAGTCGAATGAC | 5.02 | 5.71 | 5.76 | 5.44 | 1.82 | 5.54 | 4.62 | 5.24 | 2.11 | 4.36 | 4.2 | 4.78 | 0.419 | 0.865 | 3.35 | 5.58 | 1.52 | 6.01 | 1.91 | 4.74 |
| TCGAGTAGGATAGGGGCATTCAGAATGGCGTCGA | 0.0392 | -0.388 | -0.671 | 0.283 | -0.491 | 0.262 | 0.0969 | 0.573 | 0.884 | 0.812 | 0.794 | -0.24 | -0.499 | -1.34 | 0.0464 | -0.136 | -0.0675 | -0.134 | -0.862 | 0.225 |
| ATATGTAGGTTATCGGGTCACTCAGTTTGCGCAT | 2.62 | 2.95 | 1.49 | 2.89 | 1.3 | 5.02 | 7.63 | 6 | 3.64 | 5.8 | 7.7 | 7.75 | 1.5 | 2.23 | 3.69 | 3.61 | 4.7 | 3.72 | 1.9 | 2.68 |
| ATACCCAGGTGATCGTGAGGTCGTTGATACTAAC | 1.37 | 1.07 | 0.85 | 1.07 | -0.141 | 1.35 | 0.596 | 0.875 | -0.0532 | 0.317 | -0.291 | 1.1 | 0.599 | 0.838 | 0.843 | 2.35 | 1.32 | 1.95 | -0.274 | 0.914 |
| AATAGAGGGTCACTAGGCCAGAGTAGGTACGAAT | 4.62 | 3.5 | 0.324 | 2.81 | -0.0545 | 4.99 | 6.44 | 5.59 | 2.33 | 4.4 | 3.57 | 5.33 | 0.782 | 0.194 | 1.04 | 1.95 | -0.034 | 2.89 | 0.102 | 3.69 |
| ATCTCTAGCTAACAAGTTCAGTGAAAGAGAGGAC | 0.604 | 0.71 | 0.538 | 0.504 | 0.838 | 0.381 | 0.2 | -0.0606 | 0.335 | 0.17 | -0.615 | 0.373 | 0.64 | 1.17 | 0.988 | 1.36 | 1.62 | 0.744 | 1.13 | 1.15 |
| CTACCAAGGTGAACAAGGTCCTTGATTACTATTC | 0.682 | 0.376 | -0.214 | 0.744 | -0.587 | 1.57 | 0.578 | 0.855 | -0.122 | 0.296 | 2.33 | 2.45 | 0.391 | -0.0815 | 0.182 | 0.728 | 0.218 | 0.944 | -0.035 | 1.64 |
| CCTTATGGGTCACTCCAGGTTATAGCATCGGAGT | 3.67 | 7.24 | 1.43 | 4.49 | -0.105 | 3.92 | 4.6 | 4.39 | 1.84 | 3.6 | 5.51 | 5.56 | 1.27 | 1.01 | 1.61 | 4.22 | 0.18 | 2.9 | 0.657 | 3.35 |
| GTACCAAGGTGCATAGGTCGTTGATGAGTAGGCG | 0.192 | 0.486 | 0.209 | -0.189 | -0.908 | 1.3 | 1.21 | 1.88 | 0.013 | 1.15 | -0.499 | 0.0785 | -0.485 | -0.265 | 0.243 | 0.269 | -0.124 | 1.1 | -0.294 | 0.748 |
| TGAATGAGGTTCAAGATCAGGGAACGTGGCGTCG | 0.995 | 0.96 | -0.757 | 0.185 | -0.0166 | 1.76 | 0.831 | 1.62 | 0.424 | 1.14 | -0.641 | 0.696 | 0.378 | 0.169 | -0.0825 | 0.583 | -0.309 | 0.775 | 0.0432 | 1.17 |
